Screens (PubChem BioAssay)
Sampled rows, rich in hits. Any-hit rate of the full collection: about 3.2%.
CRFR2-BP antag = antagonists of CRF-BP/CRF-R2 complex, primary screen, cell-based, HEK293, calcium dye fluorescence, uHTS; CRF-induced calcium fluorescence; inhibition, % at 11.8 µM; 0.59% of 350,000 active; AID 588475, 2011;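 active = inhibition of the ligand-induced calcium signal above about 50% at the single tested concentration, limit read from the data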
H9c2 protect = cardioprotection against H2O2-induced cell death, primary screen, uHTS, H9c2 cells, ATPLite luminescence; H9c2 cardiomyocytes, H2O2 injury protection, 2 h; protection from H2O2 cell death, % at 20 µM; 0.63% of 360,000 active; AID 588492, 2011;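 active = compounds giving at least 50% protection of heart cells from peroxide-induced death in the single-dose screen, raw or plate-pattern-corrected value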;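 note: 0% = DMSO wells with peroxide and 100% = DMSO wells without peroxide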
CRFR2-BP ag = agonists of CRF-BP/CRF-R2 complex, primary screen, cell-based, HEK293, calcium dye fluorescence, uHTS; calcium dye fluorescence (FLIPR); percent of saturating CRF peptide response; activation, % at 13.2 µM; 0.46% of 350,000 active; AID 588473, 2011;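 active = activation of at least 50%, plus an integration ratio under a set limit after plate pattern correction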;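 note: plate controls were neutral control wells without compound for no effect and CRF at EC100 for full effect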
FAS TE block = FAS thioesterase domain inhibitors, primary screen, biochemical, fluorescence intensity, uHTS. Fatty acid synthase (Homo sapiens), P49327. recombinant FAS-TE, OMFH fluorogenic substrate, fluorescence endpoint. inhibition, % at 15 µM. 0.67% of 360,000 active;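 active = compounds whose normalised, plate-corrected inhibition of enzyme fluorescence in the single-dose primary screen is 50% or more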;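 note: 0% = DMSO with enzyme and 100% = substrate without enzyme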
PfGluPho inh = PfG6PD enzyme inhibitors, primary screen, biochemical, fluorescence intensity, uHTS; glucose-6-phosphate dehydrogenase-6-phosphogluconolactonase (Plasmodium falciparum 3D7); PfGluPho enzyme, NADPH resazurin-diaphorase fluorescence; inhibition, % at 20 µM; 0.78% of 350,000 active; AID 504690, 2011;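 active = inhibition reaching at least a set limit at 20 µM in the primary screen, cut at about 59% in these data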;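 note: 0% = DMSO wells with substrate and 100% = DMSO wells lacking glucose-6-phosphate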
aDG glyco act = activators of alpha-DG glycosylation, primary screen, uHTS, Pro5-aDG cells, AlphaScreen; alpha-DG glycosylation AlphaScreen (IIH6); 0% Pro5, 100% B10-LARGE cell signal; activation, % at 10 µM; 0.22% of 360,000 active; AID 624168, 2012;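 active = activation of at least 8% versus controls, or a plate z-score of at least 8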;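 note: Pro5 are CHO cells carrying HIG-tagged alpha-DG that lacks glycosylation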
The depositor's hits bear a star; . = not tested or not shown.

SMILES | CRFR2-BP antag | H9c2 protect | CRFR2-BP ag | FAS TE block | PfGluPho inh | aDG glyco act
COC(=O)CCCC1=CC2=C(c3ccccc3)C(=O)C(C)(OC(=O)C3CCCC3)C(=O)C2=CN1Cc1ccc2c(c1)OCO2 (stereo unspecified) | 3 | 2 | -1 | 15 | 2 | 0
O=c1[nH]c2c(c3c1CCCC3)CCCC2 | 14 | 74* | 0 | -3 | -7 | 0
Cc1cccnc1CN1CCN(C(=O)c2cc(COc3ccc4ncccc4c3)on2)CC1 | -6 | -20 | 0 | -4 | -5 | 2
O=C(Nc1ccccc1F)c1ccc2ncsc2c1 | 7 | -3 | 4 | -1 | 1 | 0
Nc1ncnc2c1ncn2[C@@H]1O[C@H](C(=O)N2CCN(c3ccc(Cl)cn3)CC2)[C@@H](O)[C@H]1O | . | 8 | . | 2 | . | 0
CCOC1=C2CN(S(=O)(=O)c3ccc(C)cc3)[C@H](c3ccccc3)C[C@@H]2N(S(=O)(=O)c2ccc(C)cc2)[C@H](c2cccc(C)c2)C1 | . | 0 | . | 15 | . | 1
CN(C)S(=O)(=O)c1cccc(NC(=O)CCc2nc3cc(S(=O)(=O)N4CCOCC4)ccc3n2C)c1 | 17 | 3 | 0 | 5 | -11 | 0
COc1ccc(Cl)cc1NC(=O)NNC(=O)C(=O)Nc1ccc(F)cc1 | -9 | 7 | 7 | -6 | -22 | 0
CCOc1cc(/C=C/C(=O)OCC(=O)N(CC)C2CCS(=O)(=O)C2)cc(Cl)c1OC (stereo unspecified) | 10 | -3 | 5 | -5 | -7 | 0
Cc1ccc(OCc2ccc(C(=O)Nc3c(C)nn(Cc4c(F)c(F)c(F)c(F)c4F)c3C)o2)c([N+](=O)[O-])c1 | 31 | -15 | 2 | 38 | -7 | 4.0*
NC(=O)c1ccc(C2SCC(=O)N2Cc2ccccc2)cc1 (stereo unspecified) | 78* | 14 | -2 | -1 | -3 | 0
CCCN(CC(=O)Nc1ccccc1OC)C(=O)c1cc(-c2ccccc2)nn1-c1ccccc1 | 15 | -8 | 2 | 32 | 17 | 1
Cc1nn(C)c(Oc2ccc(Cl)cc2)c1C(=O)O | 61* | -2 | -1 | -4 | -11 | 0
CCCn1cc(S(=O)(=O)CC(=O)N2CCc3ccccc32)c2ccccc21 | 9 | -1 | -1 | 7 | 19 | 0
Cc1cccc(CS(=O)(=O)c2nnc([C@H](Cc3ccccc3)NC(=O)OC(C)(C)C)o2)c1 | 12 | -18 | 14 | 57* | 38 | 0
Cc1cccnc1NC(=O)NC(=O)c1ccc(C(C)(C)C)s1 | 4 | 2 | -1 | -1 | -1 | 0
CC(C)(C)OC(=O)N1CCN(c2ccc(CNC(=O)c3ccc(Cl)cc3)cc2)CC1 | 50* | -10 | 2 | 12 | -2 | 0
CCN1C[C@@H]2[C@@H]3C(=O)N(Cc4ccccc4)C(=O)[C@@H]3[C@](C)(C1=O)N2C(=O)c1ccc(Cl)c(Cl)c1 | -7 | 0 | 0 | -6 | 3 | 0
Cc1cc2nc3n(c2cc1C)CC1CC(C(=O)NCc2cccc(Br)c2)N(C)C31 (stereo unspecified) | -7 | -1 | -1 | -8 | 13 | 0
Cc1ccn2c(=O)nc(SCC(=O)NCCc3ccccc3)nc2c1 | -3 | -1 | 0 | -2 | 1 | 0
COc1ccc(Cc2nc(-c3ccc(Cl)cc3)no2)cc1 | 50* | -6 | -1 | 25 | 10 | 0
CC1(C)CSC(=NCc2ccccc2)N1C(=O)c1cccc([N+](=O)[O-])c1 | -95 | 2 | 273* | 7 | 5 | 0
COc1ccc(NC(=O)c2cc3c(=O)n(C)c4ccccc4c3n2C)cc1OC | -34 | 50* | -4 | -2 | 9 | 0
Brc1ccc(-c2nn3c(-c4ccccn4)nnc3s2)o1 | -2 | 52* | -1 | -3 | 16 | 0
Oc1[nH]c2ccccc2c1N=Nc1ccccc1F | -77 | -8 | 145* | -136 | 1 | 0
SMILES | CRFR2-BP antag | H9c2 protect | CRFR2-BP ag | FAS TE block | PfGluPho inh | aDG glyco act
Cc1cc(C)c(C)c(S(=O)(=O)N2CCC(C(=O)NNC(=O)c3ccccc3O)CC2)c1C | 2 | 66* | -1 | 15 | -63 | 0
CC(C)[C@H](NC(=O)[C@H](CCCN=C(N)N)NC(=O)NC(Cc1ccccc1)C(=O)O)C(=O)NC(C=O)CCCN=C(N)N (stereo partly specified) | 20 | 3 | 0 | -4 | 5 | 0
Cc1ccc(C(C)C)c(OCc2ccc(C(=O)N/N=C/c3ccc(O)c(O)c3)cc2)c1 | 19 | 97* | 1 | 1 | -4 | 0
CC(=O)Nc1ccc(Nc2nc(-c3sc(NC(C)=O)nc3C)cs2)cc1 | 12 | 57* | 1 | 2 | 37 | 0
COc1ccc(N(CC(=O)NCCSc2ccccc2)S(=O)(=O)c2ccccc2)c(OC)c1 | 18 | 56* | 10 | 24 | 4 | 0
O=C(CSCc1ccccc1)Nc1cc([N+](=O)[O-])ccc1F | 85* | -2 | -1 | 46 | -10 | 0
COc1cc2[nH]c(=O)n3nc(-c4ccccc4)nc3c2cc1OC | 3 | 95* | 4 | -2 | 17 | 0
Cc1sc2c(c1C)C(=O)NC(c1ccccc1F)N2 (stereo unspecified) | -5 | -2 | 0 | -3 | 75* | 0
COc1ccc(NC(=O)/C(Cl)=C(/Cl)S(=O)Cc2ccccc2Cl)cn1 (stereo unspecified) | -8 | . | 35 | . | 36 | .
O=C(c1ccccc1)C(Nc1cccc([N+](=O)[O-])c1)c1ccccc1 (stereo unspecified) | 28 | -7 | -2 | 32 | 15 | 0
O=C(NCCN1CCOCC1)c1cnn2c(-c3ccccc3)cc(-c3ccccc3)nc12 | -13 | 79* | 1 | 3 | 5 | 0
O=c1c([N+](=O)[O-])cn(Cc2ccccc2)c(=O)n1Cc1ccccc1 | -75 | -1 | 56* | 7 | 7 | 0
Clc1nssc1=Nc1ccccc1 | 12 | -4 | 0 | -5 | 77* | 0
O=C(O)c1cn(Cc2ccccc2)nc1-c1cccnc1 | -1 | 4 | 0 | -11 | -5 | 0
S=C(Nc1ccc2nccnc2c1)N1CCOCC1 | -2 | -2 | 5 | -4 | 14 | 0
